Assay results from PubChem BioAssay.
Active and inactive are the calls of the source.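 Rule for the calls, unless noted: active = compound raises GLP1 secretion from the human gut endocrine cells, with no numeric limit stated; inactive = the rest.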 Non-standard residues stand in square brackets, D forms with d. Residues, ends and D or L forms follow the SMILES beside them. pGlu = O=C1CC[C@@H](C(=O)O)N1

Assays:
[1] = stimulators of nuclear beta-catenin in C2C12, primary screen, imaging, WNT3A-conditioned medium, mouse C2C12, NPC library (AID 1117326; in the data active = nuclear beta-catenin stimulation mostly above about 4.2%, no sharp cut-off; inactive = mostly below about 10%; note: reference of the scale not given here); details: stronger effect = higher value
[2] = stimulators of insulin release from INS-1E, primary screen, cell-based, 5 mM glucose, NPC library (AID 1117329;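 active = compound raises insulin release from rat beta cells at 5 mM glucose, no numeric limit stated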; note: reference of the scale not given here); details: rat INS-1E insulin secretion, at 10 µM, stronger effect = higher value
[3] = growth inhibition of GSK3B-pretreated HCT116 cells – cell-based, CellTiter-Glo, 0.2 to 20 µM (AID 1117336;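 active = compounds lowering colon cancer cell viability after pretreatment blocking the GSK3B kinase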); details: HCT116 viability after GSK3B inhibitor, at 20 µM, stronger effect = higher value
[4] = inhibition of endothelial tube formation, primary screen, imaging, VEGF stimulated, CD31 staining, tube area, NPC library (AID 1117340;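 active = compound that reduces growth-factor-driven endothelial tube area in a mixed cell culture, no cutoff stated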); details: VEGF-stimulated ADSC/ECFC co-culture, at 10 µM, stronger effect = higher value
[5] = glucagon-like peptide 1 release enhancers, primary assay, NCI-H716 cell line, NPC library (AID 1117341); details: NCI-H716 cells, at 10 µM, stronger effect = higher value; note: reference of the scale not given here
[6] = HCT116 colon cancer cell growth inhibition, primary screen, CellTiter-Glo luminescence, NPC library (AID 1117342;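 active = compounds that lower survival of HCT116 colon cancer cells in the luminescence readout, no numeric limit stated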); details: at 20 µM (top of the series)
[7] = CellTiter-Glo luminescent readout of SW480 viability loss, NPC library primary (AID 1117343;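 active = compounds that lower viability of the colon cancer cells in the luminescence readout, with no numeric limit stated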); details: CellTiter-Glo luminescence; at 20 µM (top of the series)
[8] = decreased DLD-1 cellular survival, CellTiter-Glo luminescent readout, NPC compound collection, primary HTS (AID 1117346;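 active = compounds that lower survival of DLD-1 colon cancer cells in the luminescence readout, no cutoff given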); details: DLD-1 viability, CellTiter-Glo luminescence; at 20 µM (top of the series)

O=C(O)C1CSC(C(=O)O)N1 (centres undefined)
1.2%: nuclear beta-catenin stimulation ([1]; stimulation, at 2 µM)
inactive: nuclear beta-catenin stimulation ([1]; at 10 µM) 0.7% | insulin secretion stimulation [2] -0.4% | viability decrease [3] -6.8% | tube area decrease [4] -2.5% | GLP1 secretion stimulation [5] -3.3% | inhibition of viability [6] 2.5% | viability decrease (inhibition) [7] 4% | viability decrease (inhibition) [8] -8.7%

O=C(O)[C@@H]1C(=CCO)O[C@@H]2CC(=O)N12
inactive: nuclear beta-catenin stimulation ([1]; at 10 µM) 1.3% | insulin secretion stimulation [2] 2.2% | viability decrease [3] 16.4% | tube area decrease [4] 0.5% | GLP1 secretion stimulation [5] -1.2% | inhibition of viability [6] 18.5% | viability decrease (inhibition) [7] 26% | viability decrease (inhibition) [8] -7.7%
0.6%: nuclear beta-catenin stimulation ([1]; stimulation, at 2 µM)

O=S(O)CO
inactive: nuclear beta-catenin stimulation ([1]; at 10 µM) 2.1% | insulin secretion stimulation [2] 0.6% | viability decrease [3] -7.1% | tube area decrease [4] 9.9% | GLP1 secretion stimulation [5] -1.1% | inhibition of viability [6] -0.4% | viability decrease (inhibition) [7] -0.9% | viability decrease (inhibition) [8] 2.7%
0.9%: nuclear beta-catenin stimulation ([1]; stimulation, at 2 µM)

CNC(=O)c1cnn(-c2nc(N)c3ncn([C@@H]4O[C@H](CO)[C@@H](O)[C@H]4O)c3n2)c1
4.8%: nuclear beta-catenin stimulation ([1]; stimulation, at 2 µM)
inactive: nuclear beta-catenin stimulation ([1]; at 10 µM) 2.6% | insulin secretion stimulation [2] -0.3% | viability decrease [3] 3.8% | tube area decrease [4] 20.4% | GLP1 secretion stimulation [5] 4.6% | inhibition of viability [6] 1% | viability decrease (inhibition) [7] 6.8% | viability decrease (inhibition) [8] -13.2%

CCOC(=O)[C@H](CCc1ccccc1)N[C@@H](C)C(=O)N(CC(=O)O)C1Cc2ccccc2C1
inactive: nuclear beta-catenin stimulation ([1]; at 10 µM) 1% | insulin secretion stimulation [2] 1.15% | viability decrease [3] -0.3% | tube area decrease [4] 4.9% | GLP1 secretion stimulation [5] 3.1% | inhibition of viability [6] 10.2% | viability decrease (inhibition) [7] -7.1% | viability decrease (inhibition) [8] -2.9%
0.4%: nuclear beta-catenin stimulation ([1]; stimulation, at 2 µM)

Oc1ccccc1C=NCc1ccccc1
-0.6%: nuclear beta-catenin stimulation ([1]; stimulation, at 2 µM)
inactive: nuclear beta-catenin stimulation ([1]; at 10 µM) -0.8% | insulin secretion stimulation [2] -2.2% | viability decrease [3] 0.9% | tube area decrease [4] -29.7% | GLP1 secretion stimulation [5] 3.8% | inhibition of viability [6] 0.1% | viability decrease (inhibition) [7] 13.6% | viability decrease (inhibition) [8] 0.75%

O=[N+]([O-])c1ccc(/C=N\O)o1
inactive: nuclear beta-catenin stimulation ([1]; at 10 µM) 2% | insulin secretion stimulation [2] -3.1% | viability decrease [3] 35.1% | tube area decrease [4] -16.1% | GLP1 secretion stimulation [5] 4% | inhibition of viability [6] 8.8% | viability decrease (inhibition) [8] 4.47%
0.4%: nuclear beta-catenin stimulation ([1]; stimulation, at 2 µM)
active: viability decrease (inhibition) [7] 53.4%

C=CC[N+]1([C@H]2C[C@H]3[C@@H]4CC[C@H]5C[C@H](OC(C)=O)[C@@H](N6CCCCC6)C[C@]5(C)[C@H]4CC[C@]3(C)[C@H]2OC(=O)CC)CCCCC1
inactive: nuclear beta-catenin stimulation ([1]; at 10 µM) -0.1% | insulin secretion stimulation [2] 1.45% | viability decrease [3] 27.6% | tube area decrease [4] -8.7% | GLP1 secretion stimulation [5] 8.2% | inhibition of viability [6] 32.5% | viability decrease (inhibition) [7] 23.4% | viability decrease (inhibition) [8] -2.8%
-2.6%: nuclear beta-catenin stimulation ([1]; stimulation, at 2 µM)

CC(=O)CCC(=O)O
inactive: nuclear beta-catenin stimulation ([1]; at 10 µM) -1.6% | insulin secretion stimulation [2] 2% | viability decrease [3] -4.6% | tube area decrease [4] 0.2% | GLP1 secretion stimulation [5] -2.2% | inhibition of viability [6] -6.13% | viability decrease (inhibition) [7] 20% | viability decrease (inhibition) [8] -8.6%
-1.3%: nuclear beta-catenin stimulation ([1]; stimulation, at 2 µM)

CC1(C)S[C@@H]2[C@H](NC(=O)C(C(=O)Oc3ccc4c(c3)CCC4)c3ccccc3)C(=O)N2[C@H]1C(=O)O (some centres undefined)
0.4%: nuclear beta-catenin stimulation ([1]; stimulation, at 2 µM)
active: viability decrease (inhibition) [7] 86%
inactive: nuclear beta-catenin stimulation ([1]; at 10 µM) 1% | insulin secretion stimulation [2] 4.4% | viability decrease [3] -7.7% | tube area decrease [4] -2.6% | GLP1 secretion stimulation [5] -0.3% | inhibition of viability [6] 1.5% | viability decrease (inhibition) [8] -6.9%

Cc1cccc(N(C)C(=S)Oc2ccc3c(c2)C2CCC3C2)c1 (centres undefined)
inactive: nuclear beta-catenin stimulation ([1]; at 10 µM) 0.3% | insulin secretion stimulation [2] 1% | viability decrease [3] -64.8% | tube area decrease [4] 15.8% | GLP1 secretion stimulation [5] -4.7%
active: inhibition of viability [6] 50.2% | viability decrease (inhibition) [7] 80% | viability decrease (inhibition) [8] 56.8%
0.6%: nuclear beta-catenin stimulation ([1]; stimulation, at 2 µM)

COc1cc(C(=S)N2CCOCC2)cc(OC)c1OC
2%: nuclear beta-catenin stimulation ([1]; stimulation, at 2 µM)
inactive: nuclear beta-catenin stimulation ([1]; at 10 µM) -0.6% | insulin secretion stimulation [2] 1.5% | viability decrease [3] -0.85% | tube area decrease [4] -15.3% | GLP1 secretion stimulation [5] -0.3% | inhibition of viability [6] -1.2% | viability decrease (inhibition) [7] 9.6% | viability decrease (inhibition) [8] 1.7%

CCC(=O)Oc1ccc2c(c1)CC[C@@H]1[C@@H]2CC[C@@]2(C)[C@H]1C[C@@H](OC(=O)CC)[C@@H]2OC(=O)CC
active: viability decrease (inhibition) [7] 67.4%
inactive: nuclear beta-catenin stimulation ([1]; at 10 µM) 1.7% | insulin secretion stimulation [2] 2.5% | viability decrease [3] -51.4% | tube area decrease [4] 28.9% | GLP1 secretion stimulation [5] -6.9% | inhibition of viability [6] 31.7% | viability decrease (inhibition) [8] -2.6%
1.2%: nuclear beta-catenin stimulation ([1]; stimulation, at 2 µM)

O=C(O)c1ccccc1Nc1cc(Cl)ccc1C(=O)O
-1.8%: nuclear beta-catenin stimulation ([1]; stimulation, at 2 µM)
inactive: nuclear beta-catenin stimulation ([1]; at 10 µM) 2% | insulin secretion stimulation [2] 0.5% | viability decrease [3] 2.4% | tube area decrease [4] -18.4% | GLP1 secretion stimulation [5] 0.1% | inhibition of viability [6] -1.2% | viability decrease (inhibition) [7] -23.2% | viability decrease (inhibition) [8] -18.7%

CCNC(=O)[C@@H]1CCCN1C(=O)[C@H](CCCN=C(N)N)NC(=O)[C@H](CC(C)C)NC(=O)CNC(=O)[C@H](Cc1ccc(O)cc1)NC(=O)[C@H](CO)NC(=O)[C@H](Cc1c[nH]c2ccccc12)NC(=O)[C@H](Cc1cnc[nH]1)NC(=O)[C@@H]1CCC(=O)N1 ([pGlu]HWSYGLRP-NHEt)
inactive: nuclear beta-catenin stimulation ([1]; at 10 µM) 0.5% | insulin secretion stimulation [2] -0.8% | viability decrease [3] 32.1% | tube area decrease [4] -2.8% | GLP1 secretion stimulation [5] -2.8% | inhibition of viability [6] 33% | viability decrease (inhibition) [7] 25.1% | viability decrease (inhibition) [8] 29.7%
-0.6%: nuclear beta-catenin stimulation ([1]; stimulation, at 2 µM)

Cc1cn([C@H]2C[C@H](F)[C@@H](CO)O2)c(=O)[nH]c1=O
inactive: nuclear beta-catenin stimulation ([1]; at 10 µM) 9.9% | insulin secretion stimulation [2] 0.2% | viability decrease [3] -4.5% | tube area decrease [4] 20.7% | GLP1 secretion stimulation [5] -4.5% | inhibition of viability [6] 1.4% | viability decrease (inhibition) [7] -3.5% | viability decrease (inhibition) [8] -8.7%
3.4%: nuclear beta-catenin stimulation ([1]; stimulation, at 2 µM)
